Values without a mark were called inactive. How the calls were made is not given here.
target: Pantothenate synthetase (Mycobacterium tuberculosis (strain ATCC 25618 / H37Rv)) (UniProt P9WIL5); assay: Coupled enzyme confirmation of inhibitors against recombinant Mtb PanC (AID 375); details: coupled enzyme assay; at 10 µM, active compounds read high;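 further: 0% = full reaction with vehicle and 100% = no enzyme background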
Sequence (P9WIL5 whole entry, looked up): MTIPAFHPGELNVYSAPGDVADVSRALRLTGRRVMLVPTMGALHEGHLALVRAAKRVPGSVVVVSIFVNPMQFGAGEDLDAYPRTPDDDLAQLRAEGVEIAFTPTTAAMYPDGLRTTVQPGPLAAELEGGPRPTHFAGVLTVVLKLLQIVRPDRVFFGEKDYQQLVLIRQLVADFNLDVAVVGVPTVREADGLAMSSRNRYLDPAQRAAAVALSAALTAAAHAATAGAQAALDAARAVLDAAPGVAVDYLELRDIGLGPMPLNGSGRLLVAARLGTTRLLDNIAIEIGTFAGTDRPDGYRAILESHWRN

| SMILES | inhibition [%] |
| --- | --- |
| O=C(OCC#CCSc1nc2ccccc2o1)c1ccco1 | 0 |
| COCC(=O)N(Cc1ccccc1)c1ccccn1 | 4 |
| CCOc1ncccc1C(=O)OCC(=O)N1CC(=O)Nc2ccccc21 | 0 |
| COc1ccc(CC(NC(C)=O)C(=O)NC2CCN(c3nc(C)cc(C)c3C#N)CC2)c(OC)c1 (stereo not given) | 0 |
| Cc1onc(-c2ccccc2)c1C(=O)N[C@@H]1C(=O)N2[C@@H]1SC(C)(C)[C@@H]2C(=O)O | 0 |
| COCCCNC(=O)CCCn1c(=O)c2ccccc2n(CC(=O)Nc2c(C)cccc2C)c1=O | 0 |
| CN(C=C1C(=O)CC(C)(C)CC1=O)CCN1CCNCC1 | 1 |
| Cc1ccc(C)c(N(CC(=O)NC2CCCC2)C(=O)CCCC(=O)Nc2ccccn2)c1 | 2 |
| CS(=O)(=O)N1CCN(c2ccccc2NC(=O)c2cccs2)CC1 | 2 |
| Cc1nc2cc(N3CCCCC3)c(NC(=O)c3cccnc3)cc2c(=O)n1Cc1ccccc1 | 1 |
| O=C(Cn1nnc(-c2cccs2)n1)OC1CCCCC1 | 4 |
| COc1ccccc1OCCSc1nc2ccccc2c(=O)[nH]1 | 0 |
| Cc1cc(OC(=O)N2CCOCC2)cc(C)c1Cl | 0 |
| CSCCC(N=CC1=C(O)CC(C)(C)CC1=O)C(=O)O (stereo not given) | 2 |
| COC(=O)c1ccccc1NC(=O)N1CCCC1 | 0 |
| O=C1c2ccccc2NC(c2ccco2)N1O (stereo not given) | 5 |
| O=C(OCC#CCSc1nnc(-c2ccccc2)o1)c1cccs1 | 0 |
| c1coc(Cn2nnnc2CN2CCN(C3CCCC3)CC2)c1 | 0 |
| Fc1ccccc1Cn1nnc2c(-n3ccnc3)ncnc21 | 0 |
| C=CCn1c(SCC(=O)c2ccccc2)nnc1-c1ccc2c(c1)OCO2 | 0 |

| SMILES | inhibition [%] |
| --- | --- |
| Cn1nc(C(=O)NC2CCCCCC2)ccc1=O | 0 |
| O=C(Nc1sccc1C(=O)NCc1ccco1)c1cccnc1 | 5 |
| CCN(CC)CCNC(=O)c1ccc(NC(C)=O)cc1 | 0 |
| Cc1cc(C(C)(C)C)c(O)c(C)c1CC1=NCCN1 | 0 |
| Cn1c(=N)n(CC(=O)O)c2ccccc21 | 9 |
| O=C1NC(=O)C2(CCC(C(=O)O)C2)N1 (stereo not given) | 11 |
| CCS(=O)(=O)N1CCC(C(=O)NCc2cccs2)CC1 | 2 |
| COCCNC(=O)C(c1cccs1)N(C(=O)Cn1nnc2ccccc21)c1ccccc1 (stereo not given) | 6 |
| COC(=O)CCN(C(=O)c1ccc2c(c1)OCO2)c1ccccn1 | 0 |
| CCCn1c(SCC(=O)N2CCN(c3ccccc3)CC2)nc2ccccc2c1=O | 0 |
| O=C(Nc1ccccc1-c1nc2ccccc2o1)c1ccc2c(c1)OCCO2 | 5 |
| CN(C)C(=O)N1CCCC(C(=O)NCc2ccccc2)C1 (stereo not given) | 0 |
| CCOC(=O)N1CCN(c2c(N3CCc4ccccc4C3)c(=O)c2=O)CC1 | 0 |
| Cc1nnc(C)n1/N=C/c1cccc(Oc2ccccc2)c1 | 1 |
| C=CCn1c(N)c(C(=O)NCCC2=CCCCC2)sc1=S | 0 |
| Cn1ccnc1SCCC#N | 7 |
| CCN1CCN(C(=O)c2cn(CC)c3ccc(S(=O)(=O)N(C)C)cc3c2=O)CC1 | 0 |
| O=[n+]1c2c(n([O-])c3cc(F)c(N4CCCC4)cc31)CCC2 | 9 |
| CCOC(=O)N1CCN(C(=O)CCc2c(C)nc3c(c(C)nn3-c3ccc(C)c(C)c3)c2C)CC1 | 0 |
| Cc1sc(NC(=O)CSc2nnc(COc3ccccc3)n2C)c(C#N)c1C | 6 |
